Laboratory results: PubChem BioAssay AID624481 (The Scripps Research Institute Molecular Screening Center, 2012)
Unmarked numbers belong to inactive results. Rule as the data show it: active = inhibition above about 50%; inactive = the rest.

Molecular target: Prolyl endopeptidase-like (Mus musculus) (UniProt Q8C167)
Assay: mouse PREPL enzyme inhibition by screening hits – biochemical, gel-based competitive ABPP, fluorescence, HTS hits, PREPL inhibitor project (AID 624481)
Settings: purified mouse PREPL, at 20 µM, hits give high values

Sequence of Prolyl endopeptidase-like (Mus musculus) (Q8C167 whole entry, looked up): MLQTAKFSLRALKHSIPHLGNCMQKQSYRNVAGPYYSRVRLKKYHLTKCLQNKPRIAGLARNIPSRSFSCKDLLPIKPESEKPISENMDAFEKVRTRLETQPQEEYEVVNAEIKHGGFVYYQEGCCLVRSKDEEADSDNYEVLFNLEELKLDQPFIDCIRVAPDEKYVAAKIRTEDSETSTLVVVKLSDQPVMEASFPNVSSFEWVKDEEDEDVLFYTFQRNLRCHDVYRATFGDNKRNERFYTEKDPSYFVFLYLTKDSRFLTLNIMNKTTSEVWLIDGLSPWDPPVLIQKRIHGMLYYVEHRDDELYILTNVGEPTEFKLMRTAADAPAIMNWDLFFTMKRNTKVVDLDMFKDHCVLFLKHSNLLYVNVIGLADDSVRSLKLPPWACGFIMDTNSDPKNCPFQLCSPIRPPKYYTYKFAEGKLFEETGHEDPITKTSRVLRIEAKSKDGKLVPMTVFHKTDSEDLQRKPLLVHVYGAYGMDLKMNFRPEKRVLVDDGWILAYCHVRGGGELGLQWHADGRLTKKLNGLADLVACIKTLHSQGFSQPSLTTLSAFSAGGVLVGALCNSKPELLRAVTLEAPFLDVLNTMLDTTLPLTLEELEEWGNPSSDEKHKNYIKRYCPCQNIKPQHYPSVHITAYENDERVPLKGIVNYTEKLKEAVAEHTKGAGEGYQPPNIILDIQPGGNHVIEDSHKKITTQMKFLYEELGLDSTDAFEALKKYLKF

Compound	inhibition
COc1ccc(N2CCN(c3cc(C)nc4ccc(OC)cc34)CC2)cc1	-69%
c1ccc(N2CCN(c3nc(-c4ccccn4)nc4ccccc34)CC2)cc1	-283%
CC1(C)N=C(N)N=C(N)N1c1ccc(Oc2ccc(Cl)cc2)c(Cl)c1	-35%
CC(=O)N1CCN(c2ccc(NCc3cccc4ccccc34)cc2)CC1	-26%
COc1ccc(C)cc1Nc1n[n+](-c2ccccc2)c(-c2ccc(OC)c(OC)c2OC)s1	-41%
Cc1ccccc1OCc1nnc(SCC(=O)Nc2ccc(N3CCOCC3)c(Cl)c2)n1C	-46%
COc1ccc(N2CCN(c3nc4c(C)cccn4c(=O)c3/C=C(\C#N)C(N)=O)CC2)cc1	-53%
c1ccc(CCNc2nc(-c3ccccn3)nc3ccccc23)cc1	-127%
Cc1ccsc1C=NN=C1C(=O)Nc2ccccc21	-90%
Cc1ccc(Nc2nc(NCCO)c3ccccc3n2)cc1C	-33%
CN1CCN(c2ccc(NC(=O)COc3ccc4ccccc4c3)cc2)CC1	-21%
COc1ccc(NC(=O)Nc2cccc3c2O[C@@H](CN(C)CC2CCCCC2)[C@@H](C)CN([C@H](C)CO)C3=O)cc1	-79%
CC(=O)n1cc([C@@H]2C=C(C(=O)N3CCN(C)CC3)O[C@H](OCc3ccc(CO)cc3)C2)c2ccccc21	-55%
CN1CCN(C(=O)C2=C[C@@H](c3ccc4c(c3)OCO4)C[C@@H](OCc3ccc(CO)cc3)O2)CC1	-46%
Cc1cc2cc(CNC(=O)c3ccc(Br)o3)ccc2n1C	38%
CN(C)c1ccc(C(CNC(=O)c2ccccc2F)c2c[nH]c3ccccc23)cc1 (stereo not drawn)	-10%
COc1ccc(C=NNc2cc(C)nc3ccc(OC)cc23)c(OC)c1	6%
COc1ccc(NCc2nn(CC(=O)c3ccc(Br)cc3)c3[n+]2CCCCC3)cc1	-48%
C#CCOCCOCCOCCNc1nc(N2CCN(C(=O)CCCCCCCCCCNC(=O)Cn3cc(CCCCCN)nn3)CC2)nc(N2CCN(C(=O)CCCCCCCCCCNC(=O)Cn3cc(CCCCCN)nn3)CC2)n1	-99%
O=C(C1=C[C@@H](c2ccc(C(F)(F)F)cc2)C[C@@H](OCCCCO)O1)N1CCN(Cc2ccc3c(c2)OCO3)CC1	-20%
O=C(CN1CCN(c2ccc(O)cc2)CC1)Nc1cc([N+](=O)[O-])ccc1Cl	-53%
COc1ccc2c(CC(=O)Nc3ccc(N4CCOCC4)cc3)coc2c1	-44%
CC(C)NC(=O)c1sc(=S)n2c1[nH]c(=O)c1ccc(C(=O)NCCc3ccc(Cl)cc3)cc12	-28%
